Results published in the supplement of paper PMC8975748.
Counter-ions that a name gives are not always drawn.

system: Saccharomyces cerevisiae BY4741 SeMeCo community; assay: z-score of prototroph abundance vs DMSO median; higher = larger share of this subpopulation than in DMSO controls; conditions: 10 µM; 24 h; SM minimal medium; subpopulation (auxotrophy): Prototroph
Description: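 Fluorescent four-plasmid SeMeCo (self-establishing metabolically cooperating S. cerevisiae BY4741 community; plasmids pH-mRuby2, pL-mWasabi, pU-eCFP, pM-TagRFP657) was grown 24 h in minimal SM medium with each Selleck FDA-approved drug at 10 µM in 384-well plates. Cells were fixed and imaged by high-content confocal microscopy. For each auxotrophic subpopulation (and the prototroph), a z-score gives the deviation from the DMSO vehicle-control population median.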

Compound | z-score of prototroph abundance
CN1[C@@H]2C[C@@H](OC(=O)[C@H](CO)c3ccccc3)C[C@H]1[C@@H]1O[C@@H]12 [Scopolamine HBr] | 0.86
COc1ccc2c3c([nH]c2c1)C(C)=NCC3 [Harmaline] | 3.47
NCC(O)c1ccc(O)cc1 (racemic) [(+,-)-Octopamine HCl] | 0.28
Cc1cc(O)ccc1Cl [Chlorocresol] | 0.71
Nc1nc(N)nc(NC2CC2)n1 [Cyromazine] | -1.21
CCOC(=O)Nc1ccc(NCc2ccc(F)cc2)cc1N [Retigabine] | 0.21
CN1[C@@H]2CC[C@H]1C[C@@H](OC(=O)[C@H](CO)c1ccccc1)C2 [Hyoscyamine] | 0.38
CCN(C)C(=O)Oc1cccc([C@H](C)N(C)C)c1 [Rivastigmine] | -0.39
CC1(C)SC2C(N)C(=O)N2C1C(=O)O (centres undefined) [6-Aminopenicillanic acid] | 0.04
CC[C@@H](C(N)=O)N1CCCC1=O [Levetiracetam] | 0.59
NCCc1c[nH]c2ccc(O)cc12 [Serotonin HCl] | 0.67
CC[C@H]1[C@@H]2C[C@H]3[C@@H]4N(C)c5ccccc5[C@]45C[C@@H]([C@@H]2[C@H]5O)N3[C@@H]1O [Ajmaline] | 0.22
COc1ccc(C=O)cc1 [p-Anisaldehyde] | 1.5
Oc1cccc2cccnc12 [8-Hydroxyquinoline] | 0.32
C[CH2][Hg][S]c1ccccc1C(=O)[O-].[Na+] [Thimerosal] | -17.3
CCOC(=O)Nc1ccc(NCc2ccc(F)cc2)cc1N [Retigabine 2HCl] | 0.05
COc1cc2c(cc1OC)C1CC(=O)C(CC(C)C)CN1CC2 (centres undefined) [Tetrabenazine (Xenazine)] | 0.02

Compound | z-score of prototroph abundance
C=CN1CCCC1=O.II [Povidone iodine] | -1.1
CN(C)[C@@H]1C(=O)C(C(N)=O)=C(O)[C@@]2(O)C(=O)C3=C(O)c4c(O)ccc(Cl)c4[C@@](C)(O)[C@H]3C[C@@H]12 [Chlortetracycline HCl] | 0.13
N#Cc1nn(-c2c(Cl)cc(C(F)(F)F)cc2Cl)c(N)c1[S+]([O-])C(F)(F)F (centres undefined) [Fipronil] | 0.88
Oc1cc(Cl)ccc1Oc1ccc(Cl)cc1Cl [Triclosan] | 2.53
COc1ccc2c(c1)[C@]13CCCC[C@@H]1[C@H](C2)N(C)CC3 [Dextromethorphan hydrobromide hydrate] | 0.38
CC(=O)OCC1=C(C(=O)O)N2C(=O)C(N)C2SC1 (centres undefined) [7-Aminocephalosporanic acid] | 0.2
CCN1CC2(OC(=O)c3ccccc3NC(C)=O)CCC(OC)C34C1C(CC23)C1(O)CC(OC)C2CC4C1(O)C2OC (centres undefined) [Lappaconitine] | 0.24
CC[C@H]1CN2CC[C@]3(C(=O)Nc4ccccc43)[C@@H]2C[C@@H]1/C(=C\OC)C(=O)OC [Rhynchophylline] | -0.9
CCN(CC)CCOC(=O)C(O)(c1ccccc1)c1ccccc1 [Benactyzine hydrochloride] | -0.56
CCC1=C[C@H]2CN3CCc4c([nH]c5ccccc45)[C@](C(=O)OC)(C2)[C@H]13 [Catharanthine] | 0.37
CC(NC(C)(C)C)C(=O)c1cccc(Cl)c1 (centres undefined) [Amfebutamone (Bupropion) HCl] | 0.49
CN1c2ccccc2C(NCCCCCCC(=O)O)c2ccc(Cl)cc2S1(=O)=O (centres undefined) [Tianeptine sodium] | 0
O=c1[nH]c2ccccc2n1CCCN1CCC(n2c(=O)[nH]c3cc(Cl)ccc32)CC1 [Domperidone] | -0.65
C=CCN1C[C@H](C(=O)N(CCCN(C)C)C(=O)NCC)C[C@@H]2c3cccc4[nH]cc(c34)C[C@H]21 [Cabergoline] | -0.35
CN1[C@@H]2CC[C@H]1C[C@@H](OC(=O)C(CO)c1ccccc1)C2 (some centres undefined) [Atropine sulfate monohydrate] | 0.64
C[C@@H]1CC[C@H]2[C@@H](C)C(=O)O[C@@H]3O[C@@]4(C)CC[C@@H]1[C@]32OO4 [Artemisinin] | 1.7
CC(C)=CCOc1c2occc2cc2ccc(=O)oc12 [Imperatorin] | -0.8
